Results from ChEMBL document CHEMBL3433997, “St. Jude Leishmania screening dataset” (2016).

These molecules were tested against Hexose transporter 1 (Plasmodium falciparum) (UniProt O97467) (assay: ST_JUDE_LEISH: Cytotoxicity at 2uM final concentration against transgenic Leishmania Mexicana promastigotes LmPfHT that are glucose transport deficient and complemented with the Plasmodium falciparum hexose transporter. Activity is measured by DNA content using SYBR green in vitro).
Assay type: functional

Structure (SMILES) | inhibition
O=C(Nc1cccc(-c2cccc(-c3nc4cc(C(F)(F)F)ccc4[nH]3)c2)c1)c1ccncc1 | 7.47%
CC(C)CCCC(C)(C)NC[C@@H](O)[C@H](Cc1ccccc1)NC(=O)c1cc(NC(C)C)cc(N2CCCCS2(=O)=O)c1 | -1.58%
O=S(=O)(c1ccc(OCc2ccc(Cl)cc2)cc1)c1cc2c(c(-c3ccc(F)cc3)c1)CCN(CC1CC1)CC2 | 0.41%
CC(C)(C)c1ccc(OCC(=O)NC2CCN(c3ccnc4cc(Cl)ccc34)C2)cc1 (stereo not given) | 0.05%
Cc1ccc(O)cc1Nc1ccnc2cc(-c3csc(CN4CCN(C)CC4)n3)ccc12 | 5.93%
CC(C)CCN(Cc1cncn1Cc1cccc(C(F)(F)F)c1)C(=O)c1cncc(-c2ccccc2)c1 | 4.72%
CC(=NNC(S)=NC(C)(C)C)c1ccccn1 | 69.5%
CCN(CC)CCCn1c(N)c(-c2nc3ccccc3[nH]2)c2nc(C#N)c(C#N)nc21 | 6.56%
O=C(Nc1ccc(-c2nc3ccccc3[nH]2)cc1)c1cccc(S(=O)(=O)N2CCOCC2)c1 | 5.13%
Cc1cc(Nc2ccccc2)nc(Nc2ccccc2C)n1 | 4.32%
CSCCCN1CCC(O)(c2ccc3oc(C(=O)Nc4ccc5sc(C)nc5c4)cc3c2)CC1 | 24.5%
COc1ccc(CCn2c(=N)c(C(=O)NCc3ccc(C)cc3)cc3c(=O)n4ccccc4nc32)cc1 | 3.72%
OCC1CCCCN1Cc1cccc(-c2cccc(-c3nc4ccccc4[nH]3)c2)c1 (stereo not given) | 4.14%
Cc1cccc(Nc2nccc(NCC(O)c3cccc(C(F)(F)F)c3)n2)c1 (stereo not given) | 7.59%
CC[C@@H]([C@@H](Cc1cc2ccccc2s1)C(=O)N[C@@H](CCCCNC(=O)OCc1ccccc1)C(=O)Nc1ccccn1)N(O)C=O | 4.31%
Cc1[nH]cnc1CSCCNC(=N)NCCCCCCCCNC(=N)NCCSCc1nc[nH]c1C | 0.71%
COc1ccc2c(c1C1CCN(CCCCNC(=O)c3ccc(NC(=O)c4ccc(Cl)cc4)cc3)CC1)CCCC2 | -1.03%
NC(=O)c1cccc(C(=O)Nc2cccc(-c3cccc(-c4nc5ccccc5[nH]4)c3)c2)c1 | 5.18%
Cc1ccc(NC(=O)c2ccc3nccnc3c2)cc1OC1CCN(Cc2ccc(F)cc2)CC1 | 11.1%
O=C(/C=C/c1ccccc1Cl)Nc1ccc(Br)c(OCCN2CCN(CCN3CCCC3)CC2)c1 | 3.71%

Structure (SMILES) | inhibition
CCNC(=O)NC1CCN(Cc2c(-c3cccs3)nc3ccccc3c2C(=O)N[C@@H](C)C2CCCCC2)CC1 | 0.77%
O=C(NCC1CC1)C1Cc2c([nH]c3ccc(Br)cc23)C2(CCN(CCc3ccccc3)CC2)N1 (stereo not given) | -0.28%
CC(C)C1c2ccc(O)cc2CC2C(=O)N(C3CCCCC3)C(=O)N21 (stereo not given) | -1%
CCN(CC)CCN(Cc1ccc(-c2ccc(C(F)(F)F)cc2)cc1)C(=O)Cn1c(CCc2cccc(F)c2F)nc(=O)c2sccc21 | 1.36%
Nc1ncc(-c2ccccc2)cc1-c1nc2cc(Cl)c(F)cc2[nH]1 | 8.28%
CN(C)CCN(C)Cc1ccc(-c2cccc(NC(=O)c3cccc(C#N)c3)c2)cc1 | 10.9%
COc1ccc2c(c1CNCCCCCCNCc1c(OC)ccc3c1CCCC3)CCCC2 | 8.33%
O=S(=O)(NCCN1CCCC1)c1ccc(-c2ccc(CNCc3ccsc3)cc2)cc1 | 6.54%
O=C(CCc1c[nH]cn1)Nc1cccc(-c2ccc(-c3nc4ccccc4[nH]3)cc2)c1 | 4.68%
COc1cc(F)c2nccc([C@@H](O)CN3CCC(NCc4nc5cccc(F)c5[nH]4)CC3)c2c1 | 0.25%
Cc1ccc2nc(N/C(N)=N/C(=O)NC3CCCCC3)nc(C)c2c1 | 4.89%
COc1csc2cc(Br)ccc12 | 1.16%
CCCCc1ccc(C(=O)Nc2ccc3nc(N4CCN(CC)CC4)cc(C)c3c2)cc1 | -0.16%
Cc1cc(CN2CC[C@H](NC(=O)c3ccc(Cl)c(Cl)c3)C2)ccc1OC1CCN(Cc2ccccc2)CC1 | 8.06%
COc1ccc(C2=C(Nc3ccc4oc5ccccc5c4c3)c3ccccc3C2=O)cc1 | -0.17%
Cc1ccc(Nc2nc(C)cc(Nc3cccc(C#N)c3)n2)cc1 | 65.8%
Cc1cc(Cl)c(S(=O)(=O)NC(C)(C)C)cc1OCC(=O)NC1CCCCC1 | 0.93%
Fc1ccc(COc2ccc(Nc3ncnc4ccc(I)cc34)cc2Cl)cc1 | 5.02%
CC(=O)Nc1ncc(C(=O)Nc2cccc(-c3cccc(-c4nc5cccc(C)c5[nH]4)c3)c2)s1 | 2.86%
COc1ccc(-c2cccc(NC(=O)c3cccc(C#N)c3)c2)cc1CN1CCCC1 | 15.9%
